# Source: PubChem
# Shown is part of a subset that was picked to be rich in hits.
# HT1080NT lethal: qHTS for induction of synthetic lethality in tumor cells producing 2HG: qHTS for the HT-1080-NT fibrosarcoma cell line | 360,000 compounds, 1.6% hits | AID 686970, 2013 | HT-1080-NT fibrosarcoma viability, CellTiter-Glo ATP luminescence, 48 h | Potency, µM (top dose mostly 46.1 µM), for the others: top-dose activity, negative = less viability, actives largely listed as cytotoxic;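 further: NT is the 2HG producing partner of a matched IDH1 knockdown line; potency means the concentration at half of the fitted maximal effect; 0% = DMSO-treated cells and -100% = media-only wells without cells; nearly all actives have a fitted effect of over 55% in size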
#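 Toxicity toward the 2HG-producing NT line was scored as %Activity, normalised to DMSO and no-cell wells, from CellTiter-Glo luminescence after 48 hours' treatment.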
# DT40 TDP1 no CPT: qHTS for Inhibitors of human tyrosyl-DNA phosphodiesterase 1 (TDP1): qHTS in cells in absence of CPT; Potency, µM (highest dose often 46.2 µM), for inactives: at the top dose activity change, negative = growth inhibition, usual class: inhibitors; DT40 Tdp1-/- hTDP1 cells, no CPT, ATP luminescence, 48 h; AID 686978, 2013; 420,000 compounds, 15% hits; further: potency means the concentration at half of the fitted maximal effect; nearly all actives have a fitted effect of over 55% in size
#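 A cellular qHTS used chicken DT40 cells lacking endogenous Tdp1 but carrying stably transfected human TDP1. Compounds were applied without camptothecin, and cell growth kinetics were judged by ATP-dependent luminescence after ≥48 hr.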
# ALOX12 inh: Primary qHTS assay for inhibitors of human arachidonate 12S-lipoxygenase (ALOX12): Round 2 | Polyunsaturated fatty acid lipoxygenase ALOX12 (Homo sapiens), P18054 | purified 12hLO, xylenol orange hydroperoxide absorbance | Potency, µM (doses to about 108 µM), for the others: top-dose activity change, negative = inhibition, usual class: inhibitors | 580,000 compounds, 1.1% hits | AID 1671190, 2021; further: potency means the concentration at half of the fitted maximal effect
# Target sequence (P18054 whole entry, looked up): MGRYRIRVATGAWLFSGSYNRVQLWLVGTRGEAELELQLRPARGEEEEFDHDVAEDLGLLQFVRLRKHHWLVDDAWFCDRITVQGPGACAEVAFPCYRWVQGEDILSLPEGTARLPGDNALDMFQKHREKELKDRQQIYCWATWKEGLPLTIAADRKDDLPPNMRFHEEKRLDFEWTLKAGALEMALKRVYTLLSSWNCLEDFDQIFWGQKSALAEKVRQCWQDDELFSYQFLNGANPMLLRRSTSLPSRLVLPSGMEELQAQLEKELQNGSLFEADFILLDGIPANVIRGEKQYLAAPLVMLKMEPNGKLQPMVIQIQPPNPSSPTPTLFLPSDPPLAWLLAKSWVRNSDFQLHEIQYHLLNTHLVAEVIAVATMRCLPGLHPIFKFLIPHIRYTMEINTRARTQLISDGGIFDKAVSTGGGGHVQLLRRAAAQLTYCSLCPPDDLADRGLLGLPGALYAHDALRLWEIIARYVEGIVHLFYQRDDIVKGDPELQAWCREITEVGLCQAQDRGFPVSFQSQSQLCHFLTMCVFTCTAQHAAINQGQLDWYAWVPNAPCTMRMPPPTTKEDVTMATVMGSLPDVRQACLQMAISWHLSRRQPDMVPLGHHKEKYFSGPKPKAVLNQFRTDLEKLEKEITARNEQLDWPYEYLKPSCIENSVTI
#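 Purified human 12hLO at 150 nM in 25 mM Hepes, 0.01% Triton X-100, pH 7.0, preincubated 15 min at room temperature with compound. Reaction started with 40 uM arachidonic acid, 30 min at room temperature. Hydroperoxide measured by Fe-xylenol orange, 573/405 nm absorbance ratio.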
# DT40 TDP1 CPT: qHTS for Inhibitors of human tyrosyl-DNA phosphodiesterase 1 (TDP1): qHTS in cells in presence of CPT. Potency, µM (doses to about 46.2 µM), for the others: at the top dose activity change, negative = growth inhibition, usual class: inhibitors. chicken DT40 Tdp1-/-;hTDP1 cells + 20 nM CPT, ATP luminescence, 48 h. AID 686979, 2013. 420,000 compounds, 12% hits; further: potency means the concentration at half of the fitted maximal effect; nearly all actives have a fitted effect of over 55% in size
#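 Cell growth measured by CellTiter-Glo luminescence after a minimum 48 h, 37 C compound exposure with 20 nM CPT in Tdp1-knockout DT40 cells stably expressing hTDP1, seeded 400/well; qHTS titration format.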
# IL1B secr inh: qHTS for Inhibitors of Inflammasome Signaling: IL-1-beta AlphaLISA Primary Screen | THP-1 LPS/ATP IL-1B secretion, AlphaLISA, 16 h; stronger effect = lower value | 360,000 compounds, 4.7% hits | activity change, % at 57.5 µM | AID 743279, 2014; in the data active means activity change below about -50%; inconclusive means mostly about -30% to -49%
#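 THP-1 cells pretreated 1 hr with compounds (up to 57.5 uM final), then stimulated with LPS (250 ng/mL final) plus ATP (1.25 mM final); secreted IL-1B measured by AlphaLISA after 16 hr, decreased signal indicating inhibition.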
# HT1080 IDH1KD tx: qHTS for induction of synthetic lethality in tumor cells producing 2HG: qHTS for the HT-1080-IDH1KD cell line; Potency, µM (highest dose often 46.1 µM), for inactives: at the top dose activity, negative = toxicity, hits mostly cytotoxic; AID 686971, 2013; HT-1080 IDH1 knockdown viability, ATP luminescence, 48 h; 360,000 compounds, 2% hits;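 further: potency means the concentration at half of the fitted maximal effect; 0% = DMSO wells and -100% = cell-free medium wells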
#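 Knockdown cells (IDH1KD HT-1080) received compounds 2 h after plating at 750 cells/well and were kept 48 h at 37 °C in 5% FBS RPMI. A CellTiter-Glo luminescence read gave % activity for curve fitting.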
# * = called active by the depositor; ? = inconclusive; · = not tested or not shown; ! = not confirmed by another sample; [ ] = another dose, or the depositor's remark. Unless noted, the call rests on the fitted dose curve; in most records, active means well fitted curve in the direction sought with a large enough effect; inconclusive means small, poorly fitted or top-dose-only effect, or another doubt; inactive means no such curve, though single readings can be large; an effect the other way counts as inactive or inconclusive. Unless noted, on the % scale 0 is the no-effect control and ±100 the full control effect.
SMILES,HT1080NT lethal,DT40 TDP1 no CPT,ALOX12 inh,DT40 TDP1 CPT,IL1B secr inh,HT1080 IDH1KD tx
CS(=O)(=O)N1N=C(c2ccc(Br)cc2)CC1c1ccc2c(c1)OCO2 (stereo not given),17%,?,·,?,5,10%
O=C(O)CC12CC3CC(C1)CC(C(=O)O)(C3)C2,·,·,4%,·,·,·
Cc1noc2c(N(C)C)cc(-c3ccsc3)nc12,·,·,25%[176 µM],·,·,·
CCOC(=O)C(C(=O)OCC)C(Nc1cccc(Br)c1)c1ccccc1 (stereo not given),?,?,0%,15µM*,-68*,?
CC(C)n1c(N2CCN(C(=O)N3CCCCC3)CC2)nc2ccccc21,8%,?,53%,13µM*,13,4%
Cc1ccc(C)c(-n2nnc(C(=O)Nc3ccc(Br)cc3)c2C)c1,·,5.2µM*,-18%,10µM*,·,·
Oc1c(Cl)cc(Cl)cc1Sc1cc(Cl)cc(Cl)c1O,·,23µM*,·,?,·,·
c1ccc(OCc2nn3c(Cn4nnc5ccccc54)nnc3s2)cc1,-4%,21µM*,?,16µM*,-5,-8%
CC1=C[C@@H](CNC(=O)N2CCOCC2)[C@H](C(C)C)C[C@H]1Cc1nc2ccccc2n1C,·,·,59%[176 µM],·,·,·
CC1CC(NC(=O)CCC(=O)O)CC(C)(C)C1 (stereo not given),·,·,-11%,·,·,·
CC(C)Oc1ccc(C(=O)OCC(=O)NC2CCCCCC2)cc1,-6%,16µM*,22%,?,18,-9%
CCn1c(C)c(C(C)=O)c2cc(OCC(O)CN3CCN(CCO)CC3)ccc21 (stereo not given),·,·,28%,·,·,·
C#CCNC(=O)c1cc2cccnc2nc1N,·,·,0%,·,·,·
CC[C@H]1OC(=O)[C@H](C)C(=O)[C@H](C)[C@@H](O[C@H]2O[C@H](C)C[C@H](N(C)C)[C@@H]2O)[C@](C)(OC)C[C@@H](C)C(=O)[C@H](C)[C@H]2N(CCCCn3cnc(-c4cccnc4)c3)C(=O)O[C@]12C,·,·,4.9µM*,·,·,·
COC(=O)c1cccc(NS(=O)(=O)c2ccc(OC)c(OC)c2)c1C,0%,?,-22%,?,0,-5%
Cc1noc(C)c1COc1ccc(C(=O)OCC(=O)Nc2ccc(S(N)(=O)=O)cc2)cc1,14%,16µM*,165%,?,-20,-1%
CCN(CC)S(=O)(=O)c1ccc(NN)nc1,-18%,?,?,21µM*,86,?
O=C(N/N=C/c1ccc(O)cc1)c1[nH]c2ccc(Br)cc2c1-c1ccccc1,4.6µM*,2.9µM*,-12%,3.7µM*,122,4.1µM*
O=C(N=Nc1c(O)[nH]c2ccccc12)c1ccco1,-17%,16µM*,2%,?,?,-17%
CC(=O)N1CCC2(CC1)CC(Cc1ccccc1)CCO2 (stereo not given),·,·,47%,·,·,·
CCCCCCCCCCCCN1C/C(=C\C(=O)OCC)c2ccccc2S1(=O)=O,1%,11µM*,-8%,16µM*,25,-8%
O=C(COc1ccc(/C=N/NC(=O)c2cc3ccccc3o2)cc1Br)Nc1ccccc1,-25%,18µM*,?,18µM*,-117*,-2%
CCCCCCSc1ccc([C@@H]2[C@@H]3C(=O)N(CC)C(=O)[C@@H]3[C@]3(C(=O)OC)CCCCN23)cc1,0%,21µM*,-30%,18µM*,-17,5%
CCN(Cc1ccccc1)S(=O)(=O)c1ccc(C(=O)N2CCN(c3nc4ccccc4s3)CC2)cc1,18%,9.2µM*,0%,15µM*,-19,13%
O=C(C[C@H]1C(=O)N(Cc2ccccc2)C[C@@H]1c1ccc(Br)cc1)Nc1ccc(Br)cc1,-13%,26µM*,-26%,26µM*,-15,?
SMILES,HT1080NT lethal,DT40 TDP1 no CPT,ALOX12 inh,DT40 TDP1 CPT,IL1B secr inh,HT1080 IDH1KD tx
O=C(CS(=O)(=O)c1nc(-c2ccc(Cl)cc2)cn1-c1ccccc1)Nc1ccc(F)cc1F,·,?,?,18µM*,·,·
CCCCN1C(=O)[C@@H]2C[C@@H](O)CN2C2(CN(C)C2)C1=O,·,·,6%[176 µM],·,·,·
CCC1CN(C(=O)N2CCC(C(=O)NCCc3ccc(OC)c(OC)c3)CC2)c2ccccc2O1 (stereo not given),-3%,?,14%,?,13,-2%
COC(=O)[C@]12CCCCC=C1N(Cc1ccc(Cl)cc1Cl)C(=O)[C@H](CC(=O)NCc1ccccc1)C2,-28%,?,0%,?,-18,-30%
CN(CC(=O)Nc1ccc(Cl)c(C(F)(F)F)c1)C(=O)/C=C/c1cccs1,-5%,23µM*,?,?,-7,0%
CC(C)(C)N(Cc1ccccc1)C(=O)Cn1nc(C(=O)O)c2ccccc2c1=O,·,·,-14%,·,·,·
COc1ccc(CNC(=O)c2ccc3nc(Cc4ccccc4F)oc3c2)cc1OC,·,·,12%,·,·,·
C/C(=N\NC(=O)c1cc2ccccc2cc1O)c1cc2ccccc2o1,?,15µM*,-12%,?,101,?
Cc1cc(NC(=O)CSc2nnc(-c3ccccc3)c(-c3ccccc3)n2)no1,2.9µM*,5.2µM*,51%,3.7µM*,-3,5.2µM*
COc1cc(C2C(C(=O)Nc3ccccn3)=C(C)Nc3ncnn32)ccc1OCc1ccccc1 (stereo not given),·,·,-25%,·,·,·
Fc1ccc(C2Nc3cccc4cccc(c34)N2)cc1,-10%,?,?,?,-18,-28%
COc1ccc(C(=O)N2CCc3ccccc3C2)cc1S(=O)(=O)N1CCCC1,8%,?,11%,?,25,-1%
O=C1CCCN1CCc1cccc2ccccc12,3%,?,1%,?,-1,12%
CCCNC(=O)c1cc(C2CCCCN2C(=O)c2ccc(C(C)C)cc2)on1 (stereo not given),-3%,10µM*,10%,21µM*,-9,14%
COc1cc(-c2nn(C3CCC(N4CCN(C(C)=O)CC4)CC3)c3ncnc(N)c23)ccc1NC(=O)c1cc2ccccc2n1C (stereo not given),·,·,0%[57.4 µM],·,·,·
COCCNC(=O)C(=O)N1CCN(c2nc(CC(C)C)c3c(c2C#N)CCCC3)CC1,·,·,-6%,·,·,·
CCOC(=O)[C@@H]1[C@H]2COc3cc(OC)ccc3[C@H]2N2C(=O)N(c3cccc(Cl)c3)C(=O)[C@]12C,-6%,?,·,15µM*,?,-2%
COc1cccc(-c2cc(C(=O)N3CCN(c4ncccn4)CC3)c3ccccc3n2)c1,-25%,23µM*,?,?,?,-22%
